# According to PubChem BioAssay:
# Values without a mark were called inactive. Calls of active or inactive are those of the source. Rule as the data show it, unless noted: active = inhibition above about 28%; inactive = the rest.
# Test system: not listed separately
# Test: StAR promoter reporter inhibitors, counter-screen for LRH-1 inverse agonist project, cell-based, luminescence, high throughput (AID 651611)
# Details: StAR promoter luciferase reporter counterscreen, at 3.6 µM, stronger effect = higher value
row,SMILES,inhibition
1,CCOc1ccc(NC(=O)COC(=O)COc2cccc3c2OC(C)(C)C3)cc1,1.8%
2,COc1ccc(C2=Nn3c(nnc3-c3ccccc3OC)SC2)cc1OC1CCOC1 (stereo not drawn),54.4% (active)
3,COc1ccc(-c2ccc(C(=O)NCc3ccncc3)c3occc23)c(C)c1,29.2% (active)
4,CN(Cc1cccs1)c1nc(-c2cccnc2)nc2ccccc12,9.82%
5,COc1ccc(OC)c(-n2c(-c3ccc(S(C)(=O)=O)cc3)cc(C=O)c2C)c1,25%
6,CCOc1ccc(NC(=O)CN2C(=O)NC(C)(c3ccc(OC(F)F)cc3)C2=O)cc1 (stereo not drawn),18.8%
7,CCCc1cc(=O)oc2cc(OCC(=O)NC3CC(C)(C)NC(C)(C)C3)ccc12,-0.91%
8,CCCC(=O)Nc1sc2c(c1C(=O)Nc1ccccn1)CCCC2,-1.01%
9,O=[N+]([O-])c1ccc(N2CCCCC2)nc1N1CCCCC1,-13.2%
10,CCc1cc(=O)oc2c(C)c(OCC(=O)NC3CC(C)(C)NC(C)(C)C3)ccc12,4.17%
11,Cc1ccccc1NC(=S)NCc1ccc2[nH]c3c(c2c1)CCCC3,-0.36%
12,CCN(CC)c1nc(C)c(C(C)=O)cc1C#N,1.34%
13,COCCSc1ccccc1C(=O)NCc1ccc2c(c1)OCO2,6.49%
14,O=C(NNc1ccc([N+](=O)[O-])cc1[N+](=O)[O-])c1ccco1,12.4%
15,COc1cc(C2CC(=O)c3c([nH]c(C(=O)OCCOC(C)C)c3C)C2)cc(OC)c1OC (stereo not drawn),24.2%
16,CCN1C(=O)c2cccc3c(NC(=O)c4ccc(S(=O)(=O)N(C)C)cc4)ccc1c23,39% (active)
17,O=C1C=C(N2CCCCCC2)C2(CCCCC2)O1,4.6%
18,Cn1c(=O)n(C)c2cc(NC(=O)CCl)ccc21,60.5% (active)
19,Cc1c(Cl)cccc1NC(=O)CS(=O)(=O)c1ccccc1,13.4%
20,CC(=O)c1ccc(NC(=O)CSc2nc3[nH]ncc3c(=O)[nH]2)cc1,-0.97%

row,SMILES,inhibition
1,CCCN(CC(=O)Nc1ccccc1C)CC(=O)Nc1ccc(Br)cc1F,8.48%
2,CCS(=O)(=O)Nc1cccc(-c2ccc3nnc(-c4cccnc4)n3n2)c1,21.7%
3,COc1cc(-c2nc(C(=O)NCC3CCCO3)cc3c2[nH]c2ccccc23)cc(OC)c1OC (stereo not drawn),62.5% (active)
4,Cn1c(SCC(=O)Nc2ccc3nc(SCC(=O)NC4CC4)sc3c2)nnc1-c1ccccc1,12.3%
5,Cc1c(Cl)cccc1NC(=O)CSc1nnc(C)n1CC1CCCO1 (stereo not drawn),-4.11%
6,O=C(Nc1cccnc1)c1ccc([N+](=O)[O-])s1,25.4%
7,Cc1ccc(S(=O)(=O)N2CC(O)CC2C(=O)OCC(=O)Nc2ccc([N+](=O)[O-])cc2C(F)(F)F)cc1C (stereo not drawn),18.7%
8,Cc1sc(NC(=O)C(C)C)c(C(=O)Nc2ccccc2)c1C,13.2%
9,COc1ccc(-n2c(N)c(C(=O)NCc3cccnc3)sc2=S)cc1,4.01%
10,CCOc1ccc(NC(=O)CSc2nc3ccccc3c(=O)n2CCCC(=O)NCC2CCCO2)cc1 (stereo not drawn),1.46%
11,Cc1ccc(Cn2nc(C)c(NC(=O)c3noc4c3CCCCC4)c2C)cc1,14.1%
12,Cc1nn(Cc2ccc(Cl)cc2)c(C)c1NC(=O)c1cc(C(C)C)on1,16.2%
13,COc1cc(N)c(Cl)cc1C(=O)OCC(=O)N1c2ccccc2NC(=O)C1(C)C,11.8%
14,Cn1c(SCC(=O)Nc2ccc(N3CCOCC3)cc2)nnc1-c1ccco1,0.8%
15,CCn1c2ccccc2c2cc(/C=N/n3cn[nH]c3=S)ccc21,4.27%
16,C[C@H](CO)N1C[C@H](C)[C@H](CN(C)Cc2ccncc2)Oc2cc(-c3ccccc3F)ccc2S1(=O)=O,12.8%
17,O=[N+]([O-])c1ccc(-n2cnc3ccccc32)c([N+](=O)[O-])c1,17.6%
18,COCCNc1ccc([N+](=O)[O-])cc1C(=O)NC1CCCc2ccccc21 (stereo not drawn),4.6%
19,O=C(Cn1ccc(=O)[nH]c1=O)c1ccc([N+](=O)[O-])o1,13.1%

# Biological target: Nuclear receptor subfamily 5 group A member 2 (Homo sapiens) (UniProt O00482)
# Sequence (O00482 whole entry, looked up): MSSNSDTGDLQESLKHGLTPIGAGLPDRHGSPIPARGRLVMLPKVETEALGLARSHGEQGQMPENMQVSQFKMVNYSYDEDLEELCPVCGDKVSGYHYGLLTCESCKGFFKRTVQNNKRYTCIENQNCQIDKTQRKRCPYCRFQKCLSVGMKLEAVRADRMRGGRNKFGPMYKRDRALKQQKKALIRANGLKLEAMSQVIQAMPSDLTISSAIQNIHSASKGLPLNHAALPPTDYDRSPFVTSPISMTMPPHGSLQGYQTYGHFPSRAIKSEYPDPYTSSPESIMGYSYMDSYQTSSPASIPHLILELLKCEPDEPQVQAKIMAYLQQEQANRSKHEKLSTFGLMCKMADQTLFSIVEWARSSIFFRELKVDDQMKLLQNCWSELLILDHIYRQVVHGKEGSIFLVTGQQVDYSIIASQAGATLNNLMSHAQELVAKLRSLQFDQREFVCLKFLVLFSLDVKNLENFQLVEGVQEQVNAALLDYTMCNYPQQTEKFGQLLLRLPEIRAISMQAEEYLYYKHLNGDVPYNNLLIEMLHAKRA
# Test: NR5A2 activity suppression in reporter cells – cell-based, luminescence, confirmation (AID 651613; in the data active = inhibition above about 42%;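 also: HEK293T cells co-transfected with LRH-1 and StAR promoter luciferase reporter; 0% = vehicle wells and 100% = parental cells lacking receptor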)
# Details: cell-based LRH-1 luciferase reporter, inverse agonism; at 3.6 µM; stronger effect = higher value
row,SMILES,inhibition
1,CCOc1ccc(NC(=O)COC(=O)COc2cccc3c2OC(C)(C)C3)cc1,61.5% (active)
2,COc1ccc(C2=Nn3c(nnc3-c3ccccc3OC)SC2)cc1OC1CCOC1 (stereo not drawn),69.1% (active)
3,COc1ccc(-c2ccc(C(=O)NCc3ccncc3)c3occc23)c(C)c1,69.7% (active)
4,CN(Cc1cccs1)c1nc(-c2cccnc2)nc2ccccc12,54.4% (active)
5,COc1ccc(OC)c(-n2c(-c3ccc(S(C)(=O)=O)cc3)cc(C=O)c2C)c1,48.2% (active)
6,CCOc1ccc(NC(=O)CN2C(=O)NC(C)(c3ccc(OC(F)F)cc3)C2=O)cc1 (stereo not drawn),62.6% (active)
7,CCCc1cc(=O)oc2cc(OCC(=O)NC3CC(C)(C)NC(C)(C)C3)ccc12,53% (active)
8,CCCC(=O)Nc1sc2c(c1C(=O)Nc1ccccn1)CCCC2,47.1% (active)
9,O=[N+]([O-])c1ccc(N2CCCCC2)nc1N1CCCCC1,54.5% (active)
10,CCc1cc(=O)oc2c(C)c(OCC(=O)NC3CC(C)(C)NC(C)(C)C3)ccc12,56.7% (active)
11,Cc1ccccc1NC(=S)NCc1ccc2[nH]c3c(c2c1)CCCC3,17.9%
12,CCN(CC)c1nc(C)c(C(C)=O)cc1C#N,32.7%
13,COCCSc1ccccc1C(=O)NCc1ccc2c(c1)OCO2,39.5%
14,O=C(NNc1ccc([N+](=O)[O-])cc1[N+](=O)[O-])c1ccco1,57.6% (active)
15,COc1cc(C2CC(=O)c3c([nH]c(C(=O)OCCOC(C)C)c3C)C2)cc(OC)c1OC (stereo not drawn),40%
16,CCN1C(=O)c2cccc3c(NC(=O)c4ccc(S(=O)(=O)N(C)C)cc4)ccc1c23,47.9% (active)
17,O=C1C=C(N2CCCCCC2)C2(CCCCC2)O1,58.5% (active)
18,Cn1c(=O)n(C)c2cc(NC(=O)CCl)ccc21,73.4% (active)
19,Cc1c(Cl)cccc1NC(=O)CS(=O)(=O)c1ccccc1,55.1% (active)
20,CC(=O)c1ccc(NC(=O)CSc2nc3[nH]ncc3c(=O)[nH]2)cc1,61.5% (active)

row,SMILES,inhibition
1,CCCN(CC(=O)Nc1ccccc1C)CC(=O)Nc1ccc(Br)cc1F,58.6% (active)
2,CCS(=O)(=O)Nc1cccc(-c2ccc3nnc(-c4cccnc4)n3n2)c1,52.1% (active)
3,COc1cc(-c2nc(C(=O)NCC3CCCO3)cc3c2[nH]c2ccccc23)cc(OC)c1OC (stereo not drawn),49.6% (active)
4,Cn1c(SCC(=O)Nc2ccc3nc(SCC(=O)NC4CC4)sc3c2)nnc1-c1ccccc1,59.7% (active)
5,Cc1c(Cl)cccc1NC(=O)CSc1nnc(C)n1CC1CCCO1 (stereo not drawn),38.1%
6,O=C(Nc1cccnc1)c1ccc([N+](=O)[O-])s1,43.8% (active)
7,Cc1ccc(S(=O)(=O)N2CC(O)CC2C(=O)OCC(=O)Nc2ccc([N+](=O)[O-])cc2C(F)(F)F)cc1C (stereo not drawn),60.5% (active)
8,Cc1sc(NC(=O)C(C)C)c(C(=O)Nc2ccccc2)c1C,50.2% (active)
9,COc1ccc(-n2c(N)c(C(=O)NCc3cccnc3)sc2=S)cc1,48.7% (active)
10,CCOc1ccc(NC(=O)CSc2nc3ccccc3c(=O)n2CCCC(=O)NCC2CCCO2)cc1 (stereo not drawn),41.9% (active)
11,Cc1ccc(Cn2nc(C)c(NC(=O)c3noc4c3CCCCC4)c2C)cc1,53.6% (active)
12,Cc1nn(Cc2ccc(Cl)cc2)c(C)c1NC(=O)c1cc(C(C)C)on1,44.9% (active)
13,COc1cc(N)c(Cl)cc1C(=O)OCC(=O)N1c2ccccc2NC(=O)C1(C)C,19.4%
14,Cn1c(SCC(=O)Nc2ccc(N3CCOCC3)cc2)nnc1-c1ccco1,56.5% (active)
15,CCn1c2ccccc2c2cc(/C=N/n3cn[nH]c3=S)ccc21,28.1%
16,C[C@H](CO)N1C[C@H](C)[C@H](CN(C)Cc2ccncc2)Oc2cc(-c3ccccc3F)ccc2S1(=O)=O,64.6% (active)
17,O=[N+]([O-])c1ccc(-n2cnc3ccccc32)c([N+](=O)[O-])c1,54.7% (active)
18,COCCNc1ccc([N+](=O)[O-])cc1C(=O)NC1CCCc2ccccc21 (stereo not drawn),54.7% (active)
19,O=C(Cn1ccc(=O)[nH]c1=O)c1ccc([N+](=O)[O-])o1,14.3%
